From PubChem BioAssay (EPA / NIEHS)
Activity calls are given as the source filed them. Rule for the calls: active = hit-call score of the fitted dose curve at least 0.9, where 1 is the maximum; inactive = score below 0.9.

Columns and labels:
[1] = read-out: Interleukin-1 alpha (IL1a), IL1A (gene 3552); experiment: BSK_KF3CT_IL1a: BioMAP Diversity Plus: KF3CT Assay for Interleukin-1 alpha (IL1a) Biomarker Activity (AID 2283070); conditions: primary human keratinocytes with fibroblasts; actives raise or lower the signal
Summary of the method: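 Primary human keratinocyte plus foreskin fibroblast co-culture, dosed and measured at 24 h in 96-well plates. IL-1a level quantified by ELISA; bidirectional fit relative to DMSO.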

[2] = read-out: TIMP metallopeptidase inhibitor 2 (TIMP2), TIMP2 (gene 7077); experiment: BSK_KF3CT_TIMP2: BioMAP Diversity Plus: KF3CT Assay for TIMP metallopeptidase inhibitor 2 (TIMP2) Biomarker Activity (AID 2283071); conditions: primary human keratinocytes with fibroblasts; actives raise or lower the signal
Summary of the method: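 Co-culture of human primary keratinocytes and foreskin fibroblasts, measured 24 h after chemical dosing. TIMP-2 quantified by ELISA and fitted in both directions relative to DMSO. Cytotoxicity checked in parallel cultures by SRB total-protein staining.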

[3] = read-out: Transforming growth factor beta 1 (TGFb1), TGFB1 (gene 7040); experiment: BSK_KF3CT_TGFb1: BioMAP Diversity Plus: KF3CT Assay for Transforming growth factor beta 1 (TGFb1) Biomarker Activity (AID 2283072); conditions: primary human keratinocytes with fibroblasts; actives raise or lower the signal
Summary of the method: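 Human keratinocyte/foreskin fibroblast co-culture; TGF-b1 measured by ELISA 24 h after dosing, fitted bidirectionally versus DMSO. Cytotoxicity checked in parallel cultures by total protein (SRB staining, 560 nm).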

[4] = read-out: C-C motif chemokine 2 (Homo sapiens) (UniProt P13500); experiment: BSK_KF3CT_MCP1: BioMAP Diversity Plus: KF3CT Assay for Monocyte Chemoattractant Protein 1 (MCP1/CCL2) Biomarker Activity (AID 2283073); conditions: primary human keratinocytes with fibroblasts; actives raise or lower the signal
Summary of the method: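 Human keratinocyte–foreskin fibroblast co-culture; MCP-1 measured by ELISA 24 h after dosing. Bidirectional fit vs DMSO; cytotoxicity tracked by SRB total protein in parallel cultures.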

[5] = read-out: Matrix Metallopeptidase 9 (MMP9), MMP9 (gene 4318); experiment: BSK_KF3CT_MMP9: BioMAP Diversity Plus: KF3CT Assay for Matrix Metallopeptidase 9 (MMP9) Biomarker Activity (AID 2283074); conditions: primary human keratinocytes with fibroblasts; actives raise or lower the signal;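 for AC50: MMP9 protein level quantified by ELISA in the co-culture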
Summary of the method: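 Human keratinocyte and foreskin fibroblast co-culture exposed to chemicals for 24 h; MMP9 biomarker measured by ELISA, bidirectional fitting relative to DMSO; cytotoxicity tracked by SRB total protein staining in parallel cultures.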

[6] = read-out: urokinase plasminogen activator (uPA), PLAU (gene 5328); experiment: BSK_KF3CT_uPA: BioMAP Diversity Plus: KF3CT Assay for urokinase plasminogen activator (uPA) Biomarker Activity (AID 2283075); conditions: primary human keratinocytes with fibroblasts; actives raise or lower the signal
Summary of the method: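 Primary human keratinocyte/foreskin fibroblast co-culture exposed to chemical; uPA measured by ELISA at 24 h. Bidirectional fit versus DMSO, with parallel SRB total-protein staining for cytotoxicity.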

[7] = read-out: E-selectin (Homo sapiens) (UniProt P16581); experiment: BSK_LPS_Eselectin: BioMAP Diversity Plus: LPS Assay for Eselectin Biomarker Activity (AID 2283077); conditions: primary human HUVEC with PBMC; actives raise or lower the signal
Summary of the method: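 Human umbilical vein endothelial cells co-cultured with PBMC under LPS stimulation; cell-surface E-selectin measured by ELISA 24 h after dosing. Change in either direction versus DMSO, with SRB total-protein staining in parallel cultures for cytotoxicity.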

[8] = read-out: Interleukin-8 (IL8), CXCL8 (gene 3576); experiment: BSK_LPS_IL8: BioMAP Diversity Plus: LPS Assay for Interleukin-8 (IL8) Biomarker Activity (AID 2283078); conditions: primary human HUVEC with PBMC; actives raise or lower the signal
Summary of the method: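 Human umbilical vein endothelial cells co-cultured with PBMC, LPS-stimulated, exposed to compound for 24 h. IL-8 quantified by ELISA; fitted in both directions against DMSO, with SRB total-protein staining of parallel cultures for cytotoxicity.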

[9] = BSK_LPS_SRB: Viability Assessment in the BioMAP Diversity Plus: LPS Assay (AID 2283079); conditions: primary human HUVEC with PBMC;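 note: total protein by sulforhodamine B absorbance as a cytotoxicity measure; measured one day after compound addition; fitted in both directions against DMSO so loss or gain of signal counts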
Summary of the method: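 Co-culture of human umbilical vein endothelial cells and PBMC, read 24 h after dosing. Total protein by 0.1% SRB staining after 10% TCA fixation, absorbance at 560 nm; bidirectional fit against DMSO.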

[10] = read-out: CD40, CD40 (gene 958); experiment: BSK_LPS_CD40: BioMAP Diversity Plus: LPS Assay for CD40 Biomarker Activity (AID 2283076); conditions: primary human HUVEC with PBMC; actives raise or lower the signal
Summary of the method: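 HUVEC plus PBMC co-culture stimulated with LPS; CD40 quantified by ELISA 24 h after compound dosing. Fitting was bidirectional relative to DMSO. SRB staining of parallel cultures flagged overt cytotoxicity.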

E-selectin (Homo sapiens), sequence (P16581 whole entry, looked up): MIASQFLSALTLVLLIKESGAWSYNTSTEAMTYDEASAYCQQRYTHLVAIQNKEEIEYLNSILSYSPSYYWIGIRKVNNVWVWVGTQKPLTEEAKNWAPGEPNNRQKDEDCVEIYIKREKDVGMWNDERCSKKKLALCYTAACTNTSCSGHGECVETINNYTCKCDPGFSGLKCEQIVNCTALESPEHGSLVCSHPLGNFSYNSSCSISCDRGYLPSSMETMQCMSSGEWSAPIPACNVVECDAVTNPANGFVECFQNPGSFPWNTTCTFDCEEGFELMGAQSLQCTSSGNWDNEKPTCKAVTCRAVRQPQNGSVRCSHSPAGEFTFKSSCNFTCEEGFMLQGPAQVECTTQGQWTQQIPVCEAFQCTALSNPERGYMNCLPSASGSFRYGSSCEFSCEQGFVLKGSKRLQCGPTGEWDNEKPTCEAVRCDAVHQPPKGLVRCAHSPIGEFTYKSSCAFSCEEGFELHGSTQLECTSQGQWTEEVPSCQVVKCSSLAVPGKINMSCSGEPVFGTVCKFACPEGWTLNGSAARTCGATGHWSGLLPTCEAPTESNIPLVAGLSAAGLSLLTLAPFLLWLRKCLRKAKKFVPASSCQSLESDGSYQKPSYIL

Q: With `C=CCc1ccc(O)c(OC)c1` as the compound, how does the outcome [1] read?
A: inactive

Q: What about the outcome [2] of the same compound?
A: inactive

Q: What about the outcome [3] of the same compound?
A: inactive

Q: And the outcome [4]?
A: inactive

Q: And the outcome [5]?
A: inactive

Q: What about the outcome [6] of the same compound?
A: inactive

Q: And the outcome [7]?
A: inactive

Q: And the outcome [8]?
A: inactive

Q: What about the outcome [9] of the same compound?
A: inactive

Q: Which results are given for `CCCCC(CC)COC(=O)CC(C(=O)OCC(CC)CCCC)S(=O)(=O)O` (stereo unspecified)?
A: AC50 [1]: 8.83 µM (active); AC50 [3]: 2.66 µM (active); AC50 [4]: 3.25 µM (active); AC50 [5]: 4.84 µM (active); AC50 [6]: 12 µM (active); AC50 [10]: 32.3 µM (active); AC50 [7]: 38 µM (active); AC50 [8]: 31.6 µM (active); AC50 [9]: 30.7 µM (active)

Q: What does the source list for `CCOC(=O)CCC(=O)OCC`?
A: outcome [1]: inactive; outcome [2]: inactive; outcome [3]: inactive; outcome [4]: inactive; outcome [5]: inactive; outcome [6]: inactive; outcome [7]: inactive; outcome [8]: inactive; outcome [9]: inactive

Q: Which outcome [1] does the source give for `COCCOC[C@H](CC1(C(=O)NC2CCC(C(=O)O)CC2)CCCC1)C(=O)Oc1ccc2c(c1)CCC2` (stereo partly specified) here?
A: inactive

Q: What about the outcome [2] of the same compound?
A: inactive

Q: What about the outcome [3] of the same compound?
A: inactive

Q: And the outcome [4]?
A: inactive

Q: What about the outcome [5] of the same compound?
A: inactive

Q: What about the outcome [6] of the same compound?
A: inactive

Q: And the outcome [7]?
A: inactive

Q: What about the outcome [8] of the same compound?
A: inactive

Q: Which results are given for `c1cc(-c2ccncc2)ccn1`?
A: outcome [1]: inactive; outcome [2]: inactive; outcome [3]: inactive; outcome [4]: inactive; outcome [5]: inactive; outcome [6]: inactive; outcome [7]: inactive; outcome [8]: inactive; outcome [9]: inactive

Q: What does the source list for `Nc1ccc2c(c1)C(=O)c1ccccc1C2=O`?
A: outcome [1]: inactive; outcome [2]: inactive; outcome [3]: inactive; outcome [4]: inactive; outcome [6]: inactive; outcome [10]: inactive; outcome [7]: inactive; outcome [8]: inactive; outcome [9]: inactive

Q: What does the source list for `CC(CO)OC(C)CO` (stereo unspecified) (tested in a mixture with another compound)?
A: outcome [1]: inactive; outcome [2]: inactive; outcome [3]: inactive; outcome [4]: inactive; outcome [5]: inactive; outcome [6]: inactive; outcome [7]: inactive; outcome [8]: inactive; outcome [9]: inactive

Q: Which results are given for `Cc1cc(=O)[nH]c(=S)[nH]1`?
A: outcome [1]: inactive; outcome [2]: inactive; outcome [3]: inactive; outcome [4]: inactive; outcome [5]: inactive; outcome [6]: inactive; outcome [7]: inactive; outcome [8]: inactive; outcome [9]: inactive

Q: What does the source list for `CC=Cc1ccc(O)c(OC)c1`?
A: outcome [1]: inactive; outcome [2]: inactive; outcome [3]: inactive; outcome [4]: inactive; outcome [5]: inactive; outcome [6]: inactive; outcome [7]: inactive; outcome [8]: inactive; outcome [9]: inactive

Q: What does the source list for `CCCCN(CCCC)CCCC`?
A: outcome [1]: inactive; outcome [2]: inactive; outcome [3]: inactive; outcome [4]: inactive; outcome [5]: inactive; outcome [6]: inactive; outcome [7]: inactive; outcome [8]: inactive; outcome [9]: inactive

Q: For `CC(=O)C(C)=CC1C(C)=CCCC1(C)C` (stereo unspecified), which outcome [1] is on record?
A: inactive

Q: And the outcome [2]?
A: inactive

Q: And the outcome [3]?
A: inactive

Q: What about the outcome [4] of the same compound?
A: inactive

Q: What about the outcome [5] of the same compound?
A: inactive

Q: What about the outcome [6] of the same compound?
A: inactive

Q: What about the outcome [7] of the same compound?
A: inactive

Q: And the outcome [8]?
A: inactive

Q: And the outcome [9]?
A: inactive

Q: With `Cc1ccc2ncccc2c1` as the compound, how does the outcome [1] read?
A: inactive

Q: And the outcome [2]?
A: inactive

Q: And the outcome [3]?
A: inactive

Q: What about the outcome [4] of the same compound?
A: inactive

Q: What about the outcome [5] of the same compound?
A: inactive

Q: And the outcome [6]?
A: inactive

Q: And the outcome [7]?
A: inactive

Q: What about the outcome [8] of the same compound?
A: inactive
